In PubChem BioAssay AID720722 (Molecular Libraries Program, Specialized Chemistry Center, …, 2013):
The source made the active and inactive calls. The limit is not given here; nearly all actives have IC50 up to about 12 µM.

assay: blockers of mitochondrial swelling – biochemical, absorbance, isolated mitochondria, dry powder samples, dose response (AID 720722)

IC50, active:
CCOC(=O)N1CCN(S(=O)(=O)c2ccc(C(=O)N(CCCN(C)C)c3nc4c(C)c(C)ccc4s3)cc2)CC1 5.28 µM
CCN(CC)CCCN=Cc1c(O)n(Cc2ccccc2)c(=O)c2ccccc12 3.34 µM
C=CCNCCCOc1ccc(C)cc1Br 11.6 µM
CNCCC=C1c2ccccc2CCc2ccccc21 8.45 µM
COc1ccc(C)c2sc(N(CCCN(C)C)C(=O)CS(=O)(=O)c3ccc(F)cc3)nc12 3.9 µM
COCCCNCCCOc1ccc(Cl)cc1C(C)(C)C 4.04 µM
C=CCNCCOc1ccc(C(C)(C)c2ccccc2)cc1 12.4 µM
C=CCNCCOCCOc1ccc(Cl)cc1C(C)(C)C 4.04 µM
COC(=O)c1c(NC(=O)C2CCCCC2)sc2c1CC(C)(C)NC2(C)C 3.64 µM
CN1CCC[C@@H]1CCO[C@](C)(c1ccccc1)c1ccc(Cl)cc1 4.43 µM
COc1ccc(-n2cc(CNC3CCN(C)CC3)c(-c3cccc(F)c3)n2)cc1 2.03 µM
CC1CCCN(CCC(=O)c2ccc(Br)cc2)C1 (stereo not given) 3.14 µM
COc1ccc(Cl)cc1C(=O)Nc1ccc(CN2CCCCC2)cc1 5.08 µM
O=C(CC1NCCc2ccccc21)Nc1ccc(Cl)cc1 (stereo not given) 2.78 µM
Cc1cc(C)c2nc(N(CCCN(C)C)C(=O)c3ccc(S(=O)(=O)N4CCCCCC4)cc3)sc2c1 2.07 µM
CCN(CC)c1ccc(NC(=O)c2cc(Cl)ccc2OC)cc1 5.7 µM
Cc1ccc2nc(N(CCCN(C)C)C(=O)CCc3ccccc3)sc2c1 1.58 µM
CN(C)CCCN1c2ccccc2Sc2ccc(Cl)cc21 2.5 µM
COc1cc(CNCCO)cc(Cl)c1OCc1ccccc1Cl 2.69 µM
Cc1ccc2nc(N(CCN(C)C)C(=O)/C=C/c3cccs3)sc2c1 3.33 µM
N=c1sccn1CC(=O)Nc1cccc(Oc2ccccc2)c1 2.92 µM
COc1cc(NC(=O)c2cc(-c3cccc(O)c3)on2)cc(OC)c1OC 0.391 µM
CC(C)(C)c1ccccc1OCCCCCNCCO 3.67 µM
N#Cc1c(NCCN)nc(-c2ccco2)c2c1CCCC2 8.12 µM
Cc1cc(C)c2nc(N(CCCN(C)C)C(=O)C3=COCCO3)sc2c1 3.11 µM
